Laboratory results as given in PubChem BioAssay AID1220 (Sanford-Burnham Center for Chemical Genomics, 2008).
Where “and” joins values, the source holds several entries; their conditions need not be identical. Equal entries are not always repeated. Among all 190,000 compounds or so, about 1,300 (0.68%) were called active. No stated cut-off is given here; in the data, active means inhibition above about 50%; inactive means the rest. The entries come from a sample that favours actives as a whole. A structure can be active in one record and inactive in another.

target: Mannose-6-phosphate isomerase (Homo sapiens) (UniProt P34949); experiment: MPI inhibition at elevated mannose 6-phosphate – biochemical, fluorescence intensity, high mannose 6-phosphate, primary screen (AID 1220); conditions: recombinant PMI enzyme, coupled fluorescence intensity; at 20 µM; stronger effect = higher value
Sequence (P34949 whole entry, looked up): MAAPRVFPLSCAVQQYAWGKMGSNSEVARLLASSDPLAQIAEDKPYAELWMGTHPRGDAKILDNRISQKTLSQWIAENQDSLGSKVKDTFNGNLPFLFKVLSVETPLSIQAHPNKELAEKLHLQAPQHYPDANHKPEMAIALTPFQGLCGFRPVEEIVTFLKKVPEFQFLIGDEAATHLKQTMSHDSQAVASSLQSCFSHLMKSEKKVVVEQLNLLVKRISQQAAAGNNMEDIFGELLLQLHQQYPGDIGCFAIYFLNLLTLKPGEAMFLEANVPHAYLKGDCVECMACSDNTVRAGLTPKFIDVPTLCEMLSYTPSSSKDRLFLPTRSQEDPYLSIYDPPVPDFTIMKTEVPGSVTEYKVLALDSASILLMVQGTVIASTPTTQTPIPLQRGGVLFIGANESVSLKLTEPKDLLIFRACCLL

Structure (SMILES)	inhibition
CC(C)CCNC(=O)c1c(N)n(Cc2ccc3c(c2)OCO3)c2nc3ccccc3nc12	41.6% (inactive)
CCCC1=C(C(=O)OCC)C2(C(=O)Nc3ccc(C)cc32)C(C#N)=C(N)O1 (stereo not drawn)	8.5% (inactive)
C[N+](C)(C)c1ccccc1	10.3% (inactive)
CCCCCCn1c(N)c(C(=O)NCCN2CCOCC2)c2nc3ccccc3nc21	23.2% (inactive)
CCCCn1c(O)c(C(CC)=NCCN2CCOCC2)c(=O)[nH]c1=O	-61.4% (inactive)
Nc1c(C(=O)NC2CCCC2)c2nc3ccccc3nc2n1CC1CCCO1 (stereo not drawn)	62.2% (active)
O=[N+]([O-])c1ccc(N2CCCCC2)c2ncccc12	72.6% (active)
COc1cccc(CN2CCCCC2c2cccnc2)c1 (stereo not drawn)	-2.6% (inactive)
O=C(CCl)NCC1CCCO1 (stereo not drawn)	0.5% (inactive)
CN(C)[C@@H]1C(=O)C(C(N)=O)=C(O)[C@@]2(O)C(=O)C3=C(O)c4c(O)cccc4[C@@](C)(O)[C@H]3[C@H](O)[C@@H]12	52.6% (active)
Cc1ccccc1OP(N)(=O)Oc1ccccc1C	3% (inactive)
CC(C)OC(=O)c1c(N)n(CC2CCCO2)c2nc3ccccc3nc12 (stereo not drawn)	16.9% (inactive)
CC(NCc1ccccc1Cl)C(O)c1ccccc1 (stereo not drawn)	-3.1% (inactive)
O=[N+]([O-])c1ccc(C2C3C(c4ccccc4)=NC4(CCCC4)N32)cc1 (stereo not drawn)	9.1% (inactive)
Cc1ccc(-n2c(O)c(/C=N/N3CCOCC3)c(=O)[nH]c2=S)cc1	29% (inactive)
CCCOC(=O)c1c(N)n(Cc2cccs2)c2nc3ccccc3nc12	-0.8% (inactive)
CCCCNC(=O)c1c(N)n(CCCOC)c2nc3ccccc3nc12	40.9% (inactive)
Cc1ccccc1-n1c(O)c(/C=N/N2CCOCC2)c(=O)[nH]c1=S	55.7% (active)
CCCCCCC(=O)c1c(O)n(-c2ccccc2OC)c(=O)[nH]c1=O	-8.9% (inactive)
O=[N+]([O-])c1ccc(N2CCNCC2)cc1N1CCCCC1	9.9% (inactive)

Structure (SMILES)	inhibition
CCN(CC)CCCN=C(C)c1c(O)n(C2CCCCC2)c(=O)[nH]c1=O	-9.1% (inactive)
COc1ccc(-c2cc(=NCCC(=O)O)c3cc(C)ccc3o2)cc1	3.9% (inactive)
O=c1[nH]c(=S)n(-c2ccccc2)c(O)c1/C=N/N1CCOCC1	3.4% (inactive)
O[C@H]1C2CCC1C(N1CCCCC1)CC2 (stereo partly drawn)	5.7% (inactive)
COc1ccc(N=Cc2c(O)n(Cc3cccs3)c(=O)[nH]c2=O)cc1	0.9% (inactive)
CC1CN(c2cc([N+](=O)[O-])ccc2Cl)CC(C)N1 (stereo not drawn)	-1.6% (inactive)
CC(=O)c1ccc2c(c1)C1C(Cl)C(Sc3ccccc3[N+](=O)[O-])CC1C(c1ccccc1[N+](=O)[O-])N2 (stereo not drawn)	63.2% (active)
COc1ccc(OP(=O)(Nc2ccccc2)Nc2ccccc2)cc1	-14.6% (inactive)
O=[N+]([O-])c1ccc(N2CCCC2)c2ncccc12	22.1% (inactive)
CCn1nc(-c2cccs2)nc2c(=O)n(C)c(=O)nc1-2	8.9% (inactive)
CCCCn1c(N)c(C(=O)OCC2CCCO2)c2nc3ccccc3nc21 (stereo not drawn)	12% (inactive)
COc1cc(CN2CCCC(C(=O)c3sccc3C)C2)cc(OC)c1O (stereo not drawn)	65.3% (active)
O=C(COC(=O)Cc1ccccc1)Nc1ccc(Cl)cn1	-6.1% (inactive)
CC(C(=O)c1c[nH]c2ccccc12)N1CCc2ccccc2C1 (stereo not drawn)	6.1% (inactive)
CC(C)CCn1c(N)c(C(=O)NCc2cccs2)c2nc3ccccc3nc21	59.5% (active)
CC(=O)c1ccc(OC(NC(=O)c2ccco2)C(Cl)(Cl)Cl)cc1 (stereo not drawn)	7.7% (inactive)
Oc1ccc2ccccc2c1CN1CC=C(c2ccccc2)CC1	38.8% (inactive)
O=C1CCCN1c1ccc(S(=O)(=O)O)cc1 (tested in a mixture with another compound)	-11.1% (inactive)
CCCNC(=O)c1c(N)n(Cc2ccc3c(c2)OCO3)c2nc3ccccc3nc12	27.5% (inactive)
CCOc1ccc(-n2c(O)c(C=Nc3ccc(N(CC)CC)cc3)c(=O)[nH]c2=O)cc1	18.2% (inactive)

Structure (SMILES)	inhibition
COCCCn1c(N)c(C(=O)NCCC(C)C)c2nc3ccccc3nc21	63.7% (active)
CC(C)CNC(=O)c1c(N)n(Cc2ccco2)c2nc3ccccc3nc12	-12.2% (inactive)
O=C(c1cc(-c2ccccc2)on1)N1CCC2(CC1)OCCO2	-0.7% (inactive)
O=C(CSc1ccccc1)N1CCC2(CC1)OCCO2	14.1% (inactive)
COc1ccc(OC)c(N2Cc3ccccc3C2=N)c1	-9.9% (inactive)
CCOc1ccccc1-n1c(O)c(C=Nc2ccc(N(CC)CC)cc2)c(=O)[nH]c1=O	59.3% (active)
COc1cc(/C=N/NP(=S)(c2ccccc2)c2ccccc2)ccc1O	4.4% (inactive)
O=[N+]([O-])c1ccc(N2CCCC2)c2ccncc12	47.4% (inactive)
CC(C)OCCCNC(=O)c1c(N)n(Cc2cccs2)c2nc3ccccc3nc12	57.4% (active)
COCCNC(=O)c1c(N)n(CCC(C)C)c2nc3ccccc3nc12	34.1% (inactive)
CN1CN=C(N[N+](=O)[O-])N(Cc2ccco2)C1	-10.4% (inactive)
CCN1CCN(Cc2cc(Br)cc(OC)c2O)CC1	18% (inactive)
CCOc1cc(C2C(C#N)=C(N)Oc3c2c(=O)oc2ccccc32)ccc1OC(=O)c1cccs1 (stereo not drawn)	2.8% (inactive)
CN1CCN(c2ccc(N)cc2)CC1	11.3% (inactive)
Cc1ccc(O)c(CN2CCN(c3ccccc3)CC2)c1	4.3% (inactive)
CCCNC(=O)c1c(N)n(CC2CCCO2)c2nc3ccccc3nc12 (stereo not drawn)	56.1% (active)
CCN(CC)c1ccc(N=Cc2c(O)n(Cc3ccccc3)c(=O)[nH]c2=O)cc1	13.5% (inactive) and 50.6% (active)
CCN(CC)c1ccc(N=Cc2c(O)n(-c3ccc(Cl)cc3)c(=O)[nH]c2=O)cc1	39.5% (inactive)
